Legend:
Assay in all cases: DAPPL (digital affinity profiling via proximity ligation, sequencing); 10 mM Tris-HCl pH 7.5, 50 mM NaCl, 1 mM DTT, 4% glycerol, room temperature, 30 min; GST-TFs on glutathione beads, 16-mer random dsDNA library, 0.1% formaldehyde crosslink after washing; high values mean tight binding
[1] = biological target: T1, FEV (Homo sapiens, UniProt Q99581 1-238); settings: protein: recombinant; tags: N-terminal GST; dsDNA, one strand shown
T1 sequence: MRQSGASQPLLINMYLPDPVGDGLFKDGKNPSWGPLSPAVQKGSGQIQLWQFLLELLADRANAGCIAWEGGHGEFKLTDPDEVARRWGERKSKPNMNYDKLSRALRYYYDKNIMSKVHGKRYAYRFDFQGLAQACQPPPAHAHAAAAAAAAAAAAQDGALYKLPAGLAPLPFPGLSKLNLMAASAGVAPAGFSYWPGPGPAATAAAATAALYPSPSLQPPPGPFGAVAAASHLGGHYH
In short: (§1)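 Each value of binding signal is a hexamer's read frequency for a factor divided by the same hexamer's frequency in the tag-only sample. Barcoded, bead-captured GST fusions of human transcription factors made in yeast were pooled with that sample and incubated with 200 nmole of a random double-stranded 16-mer DNA library in Tris/NaCl/DTT/glycerol buffer at room temperature for 30 min. Washing, 0.1% formaldehyde crosslinking, proximity ligation, PCR and Illumina NextSeq500 sequencing followed.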

[2] = biological target: ETV5 (Homo sapiens, UniProt P41161 1-510); settings: protein: recombinant; tags: N-terminal GST; dsDNA, one strand shown
In short: as §1

[3] = biological target: HSF1 (Homo sapiens, UniProt Q00613 1-529); settings: protein: recombinant; tags: N-terminal GST; chain copies: 3; dsDNA, one strand shown
In short: as §1

[4] = biological target: T2, SPIC (Homo sapiens, UniProt Q8N5J4 1-248); settings: protein: recombinant; tags: N-terminal GST; dsDNA, one strand shown
T2 sequence: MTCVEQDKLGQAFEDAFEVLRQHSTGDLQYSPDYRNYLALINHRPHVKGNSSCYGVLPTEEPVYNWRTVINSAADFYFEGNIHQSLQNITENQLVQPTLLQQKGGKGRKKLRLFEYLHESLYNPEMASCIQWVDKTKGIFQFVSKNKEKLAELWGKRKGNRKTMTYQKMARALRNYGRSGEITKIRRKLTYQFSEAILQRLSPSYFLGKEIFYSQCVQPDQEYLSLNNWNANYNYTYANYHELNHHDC
In short: as §1

[5] = biological target: ELF4 (Homo sapiens, UniProt Q99607 1-663); settings: protein: recombinant; tags: N-terminal GST; dsDNA, one strand shown
In short: as §1

[6] = biological target: T3, ELK4 (Homo sapiens, UniProt P28324-2 1-405); settings: protein: recombinant; tags: N-terminal GST; dsDNA, one strand shown
T3 sequence: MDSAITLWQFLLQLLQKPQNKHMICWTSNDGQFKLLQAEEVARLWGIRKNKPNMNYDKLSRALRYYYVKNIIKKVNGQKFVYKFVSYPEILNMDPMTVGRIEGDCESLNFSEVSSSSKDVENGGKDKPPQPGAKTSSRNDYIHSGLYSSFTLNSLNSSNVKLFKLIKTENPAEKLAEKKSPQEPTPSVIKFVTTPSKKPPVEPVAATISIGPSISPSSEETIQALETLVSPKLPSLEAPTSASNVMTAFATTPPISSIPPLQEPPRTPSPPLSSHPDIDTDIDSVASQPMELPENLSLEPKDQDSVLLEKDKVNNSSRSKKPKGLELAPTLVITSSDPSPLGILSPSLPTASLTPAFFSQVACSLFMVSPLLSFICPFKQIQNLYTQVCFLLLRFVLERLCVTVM
In short: as §1

[7] = biological target: T4, ETV2 (Homo sapiens, UniProt O00321 1-342); settings: protein: recombinant; tags: N-terminal GST; dsDNA, one strand shown
T4 sequence: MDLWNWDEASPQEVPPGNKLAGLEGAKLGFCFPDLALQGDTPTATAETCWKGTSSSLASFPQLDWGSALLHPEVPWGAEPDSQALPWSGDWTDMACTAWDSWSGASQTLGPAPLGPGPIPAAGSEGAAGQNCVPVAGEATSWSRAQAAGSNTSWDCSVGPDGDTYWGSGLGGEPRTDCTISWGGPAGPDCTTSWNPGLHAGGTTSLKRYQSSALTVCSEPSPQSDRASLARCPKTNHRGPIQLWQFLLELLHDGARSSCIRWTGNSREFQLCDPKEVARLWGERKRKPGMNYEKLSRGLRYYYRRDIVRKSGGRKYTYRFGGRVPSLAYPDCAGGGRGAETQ
In short: as §1

[8] = biological target: T5, ELF3 (Homo sapiens, UniProt P78545 1-371); settings: protein: recombinant; tags: N-terminal GST; dsDNA, one strand shown
T5 sequence: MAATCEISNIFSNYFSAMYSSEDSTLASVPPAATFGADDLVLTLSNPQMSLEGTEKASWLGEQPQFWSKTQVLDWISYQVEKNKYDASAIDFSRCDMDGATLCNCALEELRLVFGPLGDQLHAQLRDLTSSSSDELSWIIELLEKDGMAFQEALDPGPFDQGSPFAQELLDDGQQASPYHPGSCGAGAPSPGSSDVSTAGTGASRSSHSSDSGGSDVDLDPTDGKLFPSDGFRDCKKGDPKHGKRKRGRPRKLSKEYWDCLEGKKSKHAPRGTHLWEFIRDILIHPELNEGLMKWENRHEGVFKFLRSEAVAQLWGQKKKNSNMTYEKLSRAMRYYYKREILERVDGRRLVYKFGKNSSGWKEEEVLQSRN
In short: as §1

[9] = biological target: CRX (Homo sapiens, UniProt O43186 1-299); settings: protein: recombinant; tags: N-terminal GST; dsDNA, one strand shown
In short: as §1

[10] = biological target: ETV1 (Homo sapiens, UniProt P50549 1-477); settings: protein: recombinant; tags: N-terminal GST; dsDNA, one strand shown
In short: as §1

Chain of CRX (O43186 whole entry): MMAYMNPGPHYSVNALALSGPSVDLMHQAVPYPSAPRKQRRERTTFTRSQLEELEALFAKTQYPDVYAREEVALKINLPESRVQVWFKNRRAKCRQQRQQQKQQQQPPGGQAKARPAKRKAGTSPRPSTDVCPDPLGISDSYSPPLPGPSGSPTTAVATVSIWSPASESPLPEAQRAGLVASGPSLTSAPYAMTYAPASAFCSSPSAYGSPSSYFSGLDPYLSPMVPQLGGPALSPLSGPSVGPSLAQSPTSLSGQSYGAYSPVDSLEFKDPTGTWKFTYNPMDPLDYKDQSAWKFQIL
Chain of HSF1 (Q00613 whole entry): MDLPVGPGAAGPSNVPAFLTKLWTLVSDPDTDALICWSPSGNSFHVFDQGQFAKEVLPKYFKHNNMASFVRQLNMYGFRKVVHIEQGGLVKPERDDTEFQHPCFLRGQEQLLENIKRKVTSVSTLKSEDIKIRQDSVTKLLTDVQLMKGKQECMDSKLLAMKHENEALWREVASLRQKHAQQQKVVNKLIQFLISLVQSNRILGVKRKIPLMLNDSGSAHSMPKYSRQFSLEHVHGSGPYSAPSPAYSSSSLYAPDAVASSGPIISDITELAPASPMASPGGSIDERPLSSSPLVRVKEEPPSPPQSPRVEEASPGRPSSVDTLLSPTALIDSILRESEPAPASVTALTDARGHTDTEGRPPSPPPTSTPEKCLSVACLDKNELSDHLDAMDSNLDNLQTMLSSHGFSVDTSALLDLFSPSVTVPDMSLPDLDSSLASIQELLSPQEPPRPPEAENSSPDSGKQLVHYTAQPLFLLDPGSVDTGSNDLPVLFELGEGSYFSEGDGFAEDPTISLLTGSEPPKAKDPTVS
Chain of ETV5 (P41161 whole entry): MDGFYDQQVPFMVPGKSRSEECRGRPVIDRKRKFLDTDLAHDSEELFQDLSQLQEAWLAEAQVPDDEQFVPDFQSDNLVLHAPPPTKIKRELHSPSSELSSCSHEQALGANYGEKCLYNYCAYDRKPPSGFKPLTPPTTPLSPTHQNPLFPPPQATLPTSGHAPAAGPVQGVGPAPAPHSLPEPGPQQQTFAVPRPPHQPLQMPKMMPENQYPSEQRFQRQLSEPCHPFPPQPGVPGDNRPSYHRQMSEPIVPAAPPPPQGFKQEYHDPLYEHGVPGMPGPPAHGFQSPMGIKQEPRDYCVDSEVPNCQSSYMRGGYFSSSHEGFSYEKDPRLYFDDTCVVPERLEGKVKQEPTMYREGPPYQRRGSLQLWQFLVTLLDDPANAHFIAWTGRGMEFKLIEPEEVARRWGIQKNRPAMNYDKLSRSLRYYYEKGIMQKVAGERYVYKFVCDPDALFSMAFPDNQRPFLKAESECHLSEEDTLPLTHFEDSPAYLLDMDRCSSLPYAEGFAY
Chain of ETV1 (P50549 whole entry): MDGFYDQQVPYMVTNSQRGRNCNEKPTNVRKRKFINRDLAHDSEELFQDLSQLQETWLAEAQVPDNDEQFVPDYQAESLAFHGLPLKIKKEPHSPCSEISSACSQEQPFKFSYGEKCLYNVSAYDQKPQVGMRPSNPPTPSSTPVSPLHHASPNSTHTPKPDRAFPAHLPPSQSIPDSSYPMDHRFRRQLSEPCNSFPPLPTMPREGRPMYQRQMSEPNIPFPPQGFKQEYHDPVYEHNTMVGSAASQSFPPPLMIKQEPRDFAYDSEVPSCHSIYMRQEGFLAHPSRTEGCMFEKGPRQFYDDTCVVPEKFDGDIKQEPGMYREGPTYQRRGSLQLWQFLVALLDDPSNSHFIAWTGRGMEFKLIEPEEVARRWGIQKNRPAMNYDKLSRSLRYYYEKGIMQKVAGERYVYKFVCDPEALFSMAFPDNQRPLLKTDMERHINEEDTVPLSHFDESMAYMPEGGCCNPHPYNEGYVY
Chain of ELF4 (Q99607 whole entry): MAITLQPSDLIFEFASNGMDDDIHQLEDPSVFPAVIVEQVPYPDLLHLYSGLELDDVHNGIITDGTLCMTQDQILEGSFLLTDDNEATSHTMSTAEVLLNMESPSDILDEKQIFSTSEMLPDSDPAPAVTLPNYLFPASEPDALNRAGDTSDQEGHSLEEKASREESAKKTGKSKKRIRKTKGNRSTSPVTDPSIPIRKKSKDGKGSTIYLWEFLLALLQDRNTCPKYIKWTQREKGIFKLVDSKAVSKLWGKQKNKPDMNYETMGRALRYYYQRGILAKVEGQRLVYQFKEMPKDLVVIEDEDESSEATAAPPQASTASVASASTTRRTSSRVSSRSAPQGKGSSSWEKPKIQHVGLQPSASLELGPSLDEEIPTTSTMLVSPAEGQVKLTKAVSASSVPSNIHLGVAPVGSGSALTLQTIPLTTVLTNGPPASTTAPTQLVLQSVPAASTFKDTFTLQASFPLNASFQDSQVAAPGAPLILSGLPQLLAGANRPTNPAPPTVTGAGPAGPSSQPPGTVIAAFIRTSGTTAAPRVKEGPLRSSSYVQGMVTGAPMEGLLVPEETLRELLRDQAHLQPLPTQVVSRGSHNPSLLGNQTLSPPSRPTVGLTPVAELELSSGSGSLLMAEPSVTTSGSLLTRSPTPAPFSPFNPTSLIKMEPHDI

| Sequence | binding signal [1] | binding signal [2] | binding signal [3] | binding signal [4] | binding signal [5] | binding signal [6] | binding signal [7] | binding signal [8] | binding signal [9] | binding signal [10] |
| --- | --- | --- | --- | --- | --- | --- | --- | --- | --- | --- |
| TCCGCA | 1.91 fold enrichment (6-mer frequency, TF over GST control) | 2.24 fold enrichment (6-mer frequency, TF over GST control) | 1.21 fold enrichment (6-mer frequency, TF over GST control) | 2.46 fold enrichment (6-mer frequency, TF over GST control) | 1.98 fold enrichment (6-mer frequency, TF over GST control) | 1.76 fold enrichment (6-mer frequency, TF over GST control) | 1.98 fold enrichment (6-mer frequency, TF over GST control) | 2.22 fold enrichment (6-mer frequency, TF over GST control) | 1.35 fold enrichment (6-mer frequency, TF over GST control) | 2.15 fold enrichment (6-mer frequency, TF over GST control) |
| AATGTT | 1.47 fold enrichment (6-mer frequency, TF over GST control) | 1.61 fold enrichment (6-mer frequency, TF over GST control) | 2.33 fold enrichment (6-mer frequency, TF over GST control) | 1.68 fold enrichment (6-mer frequency, TF over GST control) | 1.57 fold enrichment (6-mer frequency, TF over GST control) | 1.46 fold enrichment (6-mer frequency, TF over GST control) | 1.43 fold enrichment (6-mer frequency, TF over GST control) | 1.51 fold enrichment (6-mer frequency, TF over GST control) | 1.59 fold enrichment (6-mer frequency, TF over GST control) | 1.66 fold enrichment (6-mer frequency, TF over GST control) |
| CGTTCT | 1.45 fold enrichment (6-mer frequency, TF over GST control) | 1.45 fold enrichment (6-mer frequency, TF over GST control) | 2.27 fold enrichment (6-mer frequency, TF over GST control) | 1.45 fold enrichment (6-mer frequency, TF over GST control) | 1.47 fold enrichment (6-mer frequency, TF over GST control) | 1.43 fold enrichment (6-mer frequency, TF over GST control) | 1.39 fold enrichment (6-mer frequency, TF over GST control) | 1.4 fold enrichment (6-mer frequency, TF over GST control) | 1.49 fold enrichment (6-mer frequency, TF over GST control) | 1.37 fold enrichment (6-mer frequency, TF over GST control) |
| CTTTTC | 1.39 fold enrichment (6-mer frequency, TF over GST control) | 1.44 fold enrichment (6-mer frequency, TF over GST control) | 1.5 fold enrichment (6-mer frequency, TF over GST control) | 1.45 fold enrichment (6-mer frequency, TF over GST control) | 1.43 fold enrichment (6-mer frequency, TF over GST control) | 1.49 fold enrichment (6-mer frequency, TF over GST control) | 1.48 fold enrichment (6-mer frequency, TF over GST control) | 1.48 fold enrichment (6-mer frequency, TF over GST control) | 1.25 fold enrichment (6-mer frequency, TF over GST control) | 1.4 fold enrichment (6-mer frequency, TF over GST control) |
| TACTAC | 1.35 fold enrichment (6-mer frequency, TF over GST control) | 1.33 fold enrichment (6-mer frequency, TF over GST control) | 1.17 fold enrichment (6-mer frequency, TF over GST control) | 1.26 fold enrichment (6-mer frequency, TF over GST control) | 1.36 fold enrichment (6-mer frequency, TF over GST control) | 1.19 fold enrichment (6-mer frequency, TF over GST control) | 1.38 fold enrichment (6-mer frequency, TF over GST control) | 1.08 fold enrichment (6-mer frequency, TF over GST control) | 1.13 fold enrichment (6-mer frequency, TF over GST control) | 1.24 fold enrichment (6-mer frequency, TF over GST control) |
| CGTTTC | 1.98 fold enrichment (6-mer frequency, TF over GST control) | 1.72 fold enrichment (6-mer frequency, TF over GST control) | 1.24 fold enrichment (6-mer frequency, TF over GST control) | 1.77 fold enrichment (6-mer frequency, TF over GST control) | 1.8 fold enrichment (6-mer frequency, TF over GST control) | 1.65 fold enrichment (6-mer frequency, TF over GST control) | 1.41 fold enrichment (6-mer frequency, TF over GST control) | 1.72 fold enrichment (6-mer frequency, TF over GST control) | 1.06 fold enrichment (6-mer frequency, TF over GST control) | 1.61 fold enrichment (6-mer frequency, TF over GST control) |
| CTGCTC | 1.31 fold enrichment (6-mer frequency, TF over GST control) | 1.26 fold enrichment (6-mer frequency, TF over GST control) | 1.17 fold enrichment (6-mer frequency, TF over GST control) | 1.39 fold enrichment (6-mer frequency, TF over GST control) | 1.29 fold enrichment (6-mer frequency, TF over GST control) | 1.45 fold enrichment (6-mer frequency, TF over GST control) | 1.35 fold enrichment (6-mer frequency, TF over GST control) | 1.18 fold enrichment (6-mer frequency, TF over GST control) | 1.22 fold enrichment (6-mer frequency, TF over GST control) | 1.21 fold enrichment (6-mer frequency, TF over GST control) |
